# The whole screen tested about 1,200 compounds, of which about 65 (5%) were called active.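 Rule for the calls: active = at either tested dose, response and 90th-percentile vesicle-stain brightness of CD8 cells under set limits and under 9% cells vesicle-bound; inactive = the rest.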 The full list was thinned out, with actives kept by preference.
# Assay: modulators of CD8 T cell-vesicle binding, confirmation, cherry-picked primary hits, two concentrations (AID 2810);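 note: lower values mean blocking of vesicle binding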;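 for percent response (vesicle binding): ratio of mean FL2 vesicle stain of CD8+ cells to that row's control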
# Conditions: 2C CD8+ T cell-vesicle binding, flow cytometry; for double positive events: CD8+/vesicle+ events
# [1] = at 15.4 µM, stronger effect = lower value
SMILES,double positive events (at 7.7 µM) [%],double positive events [1] [%],percent response (vesicle binding) [1],"percent response (vesicle binding) (response, at 7.7 µM) [%]"
Cc1oc(-c2ccccc2)nc1Cn1cccc1C1=NC(c2ccccc2)CO1 (stereo unspecified),13.6,14.5,105% (inactive),179
Nc1nnc(SCCOc2ccc(Br)cc2)s1,34.9,15.9,217% (inactive),294
COc1ccc(Cc2nc(-c3ccccn3)no2)cc1,34.9,19.8,702% (inactive),360
CCOC(=O)C1CCCN(c2cc(=O)n(-c3ccccc3Cl)c(=O)[nH]2)C1 (stereo unspecified),10.2,2.3,18.2% (active),131
Cc1cccc(Nc2nc(-c3ccccn3)cs2)n1,28.1,5.2,46.7% (active),538
COc1ccc(Cl)cc1NC(=O)/C=C/C(=O)O,13.3,24.2,251% (inactive),192
Cc1sc(NC(=O)CN2CCOCC2)c(C#N)c1C,10.4,29,344% (inactive),364
Cc1c(C(=O)N(C)Cc2ccccc2)oc2ccc(S(=O)(=O)N3CCCC3)cc12,25.6,12.7,191% (inactive),229
O=C(N/N=C/c1cccc(OCc2ccccc2)c1)c1ccc(Br)cc1,9.6,0.9,36% (active),128
COc1ccc(S(=O)(=O)N(C)C[C@H]2Oc3ccc(NC(=O)C4CC4)cc3C(=O)N([C@H](C)CO)C[C@@H]2C)cc1,5.6,16.6,189% (inactive),102
CCOc1ccccc1NC(=O)CN(c1ccc(C)cc1)S(=O)(=O)c1c(C)noc1C,30.1,16.7,129% (inactive),502
COc1cc(C(C)=O)ccc1O,24,6.3,114% (inactive),362
CCCC(=O)N1CCc2cc(OC)c(OC)cc2C1COc1ccccc1OC (stereo unspecified),21.6,13.8,128% (inactive),276
Cc1ccc(S(=O)(=O)N(C)CC(=O)Nc2nc3ccccc3s2)cc1,30.7,26.8,351% (inactive),371
COc1ccc(NCC(O)Cn2c(C)c(C)c3ccccc32)cc1 (stereo unspecified),11.5,16.3,63.6% (inactive),101
CS(=O)(=O)c1cccc(-c2csc(N3CCC(C(N)=O)CC3)n2)c1,18.3,37.8,182% (inactive),192
Cc1ccc(S(=O)(=O)c2c(N)n(NC(=O)c3ccccc3C)c3nc4ccccc4nc23)cc1,22.8,1.1,26.2% (active),248

SMILES,double positive events (at 7.7 µM) [%],double positive events [1] [%],percent response (vesicle binding) [1],"percent response (vesicle binding) (response, at 7.7 µM) [%]"
COc1ccc([N+](=O)[O-])cc1NC(=O)C(C)Sc1nc(-c2ccccc2)cs1 (stereo unspecified),11.7,22.6,114% (inactive),121
CCCN(Cc1ccc(N(C)C)cc1)CC1CC1,16.6,22.1,413% (inactive),436
CC(C)(C)C(=O)Nc1ccc2c(c1)OCCOCCOc1cc(NC(=O)C(C)(C)C)ccc1OCCOCCO2,22.2,25.5,251% (inactive),910
Cc1ccc(S(=O)(=O)N2CCC(NC(=O)c3ccccc3)CC2)cc1,28.6,28.6,425% (inactive),558
CCCCCCCCn1c2c(c(=N)c3c1CCC3)CCCC2,1.8,5.8,46.9% (active),54.6
CCOC(=O)C1CCN(C(=O)c2cccc(S(=O)(=O)NCc3ccccc3)c2)CC1,16.4,18.8,420% (inactive),128
Cc1ccc(C(C)n2cc(C(=O)NCCN3CCN(C)CC3)nn2)cc1 (stereo unspecified),11.2,1.8,36.8% (active),155
O=C1N=C(N2CCOCC2)S/C1=C\c1cccs1,8.6,6.3,248% (inactive),332
COc1cccc(C(=O)O[C@@H]2[C@H](Cc3ccccc3)NS(=O)(=O)[C@H]3C[C@@H]4C=C[C@]23O4)c1,30,18.9,180% (inactive),197
COC(=O)c1ccc(OC(=O)CS(=O)c2ccccc2[N+](=O)[O-])cc1 (stereo unspecified),15,3.4,143% (inactive),395
C/C(=N\NC(=O)Cn1cc([N+](=O)[O-])cn1)c1ccco1,23.5,26.1,268% (inactive),291
COc1ccc(-c2cccc3c2NC(=O)C3=O)cc1OC,7.8,26.1,427% (inactive),305
COc1ccc([N+](=O)[O-])cc1NC(=O)c1ccc(N(Cc2ccccc2C)S(C)(=O)=O)cc1,8.4,2.9,47.7% (active),131
Cn1nc(-c2ccccc2)c(CSc2ccccc2Cl)c1Cl,14.2,30.1,241% (inactive),251
Cc1ncc([N+](=O)[O-])n1Cc1cccc(F)c1,7.3,11.5,118% (inactive),274
O=C(c1ccccc1Cl)N1CCCC(c2nc3c(nnn3Cc3ccccc3)c(=O)[nH]2)C1 (stereo unspecified),9.2,17.6,132% (inactive),181
COc1ccc(/C=C2\SC(N3CCc4ccccc4C3)=NC2=O)cc1OC,22.6,2.9,42% (active),201

# — PubChem BioAssay AID2810 (NMMLSC, 2010)
